From PubChem BioAssay (NCI)
About 83,000 compounds went through this panel and 20% of them were active in at least one assay; those are over-represented in the sample as a whole.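 Treatment: one concentration, 48 hours, 96-well format. Scoring: percent growth, with anything below 10 considered active.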 Unmarked numbers belong to inactive results. Activity calls are given as the source filed them.

What follows are molecules tested on NCI-H23 lung (assay: NCI-60 one-dose screen, 48 h (100 = growth as untreated, 0 = no growth, -100 = all killed)). Settings: 10 µM unless noted.
Description: Growth inhibition of the NCI-H23 human Non-Small Cell Lung tumor cell line is measured as a screen for anti-cancer activity. Cells are grown in 96 well plates and exposed to the test compound for 48 hours. Compounds are tested at a single concentration, which is 10^-5 M for most compounds. The reported endpoint is percent growth (GI% or GIPRCNT), where numbers from 0 - 100% represent growth inhibition, and numbers from -100% - 0 represent cell death. For example, a value of 40 represents 60% growth inhibition. A value of 0 means no net growth occurred over the course of the experiment. A value of -40 indicates 40% of cells at the beginning of the experiment died by the end of the experiment. A value of -100 means all cells are dead at the end of the experiment.
NCI-60 Human Tumor Cell Lines Screen was performed using the standard one-dose NCI protocol, which is described in more detail at https://dtp.cancer.gov/discovery_development/nci-60/default.htm.
Compounds with GIPRCNT values below 10 were considered active. Activity score was based on GIPRCNT using the following formula: […]
Score is 0 for GIPRCNT values of 100 or above, 50 for GIPRCNT values of 0, and 100 for GIPRCNT values of -100.

Question: Which growth does the source give for O=C(O)c1cccc(CN2CCN(c3cc4c(cc3F)c(=O)c(C(=O)O)cn4C3CC3)CC2)c1O here?
Answer: The growth was 101%.

Question: For C[n+]1c(-c2ccccc2)c2cc(N)ccc2c2ccccc21, which growth is on record?
Answer: Its growth is 27.5%.

Question: How did the growth turn out when CCCCCN(CCCCC)CCCCCCCCN1CCCc2ccccc21 was run?
Answer: The growth was 76%.

Question: For CCCCC1COc2cccc3c2N1C=C/C3=C\C(=O)n1ccc2ccccc21 (stereo not given), which growth is on record?
Answer: Its growth is 76.5%.

Question: How did the growth turn out when CCNc1cc2c(cc1Br)-c1ccccc1C2=O was run?
Answer: The growth was 86%.

Question: CC(=O)Nc1ccc2nc3ccc(NC(C)=O)cc3[n+](-c3ccccc3)c2c1 was tested. Which growth did it give?
Answer: Its growth is 104%.

Question: For O=C(Nc1cc(F)cc2cccnc12)c1cnc(N2CCNCC2)cn1, which growth is on record?
Answer: The growth was 83.4%.

Question: For COc1ccc(/C=C/C=C\C(=O)c2ccc(-n3ccnc3)cc2)cc1, which growth is on record?
Answer: The growth was 94.1%.

Question: How did the growth turn out when O=C(Nc1ccccc1)Nc1ccc(C(=O)/C=C/c2ccc(N3CCCC3)cc2)cc1 was run?
Answer: The growth was 92.3%.

Question: CCCCCCCCCCCCCC[n+]1cccc(C(N)=O)c1 was tested. Which growth did it give?
Answer: The growth was 13.9%.

Question: Which growth does the source give for CS(=O)(=O)c1cccnn1 here?
Answer: Its growth is 95.8%.

Question: Which growth does the source give for C/C=C/C1OC23CCCCC2C(C#N)(C(=N)O3)C1(C#N)C#N (stereo not given) here?
Answer: Its growth is 101%.

Question: With COc1cc(C)cc2oc3oc(=N)c(C(=O)c4ccccc4)cc3c(=O)c12 as the molecule, how does the growth read?
Answer: Its growth is 108%.

Question: For Oc1ccc(N=Nc2nccs2)c(O)c1, which growth is on record?
Answer: The growth was 81.2%.

Question: Which growth does the source give for CC(=O)OC[C@]12CC[C@@H]([C@@H](C)C(N)=O)[C@@H]1[C@H]1CC[C@@H]3[C@@]4(C)CC[C@H](OC(C)=O)C(C)(C)[C@@H]4CC[C@@]3(C)[C@]1(C)CC2 here?
Answer: Its growth is -40.3% [100 µM] (active).

Question: With CCOC(=O)CCC[P+](c1ccccc1)(c1ccccc1)c1ccccc1 as the molecule, how does the growth read?
Answer: Its growth is 87.9%.

Question: O=C1CC(c2ccccc2)Cc2nc3ccc(Br)cc3cc21 (stereo not given) was tested. Which growth did it give?
Answer: Its growth is 39.6%.

Question: CCOc1ccccc1/C=N\Nc1ccc(S(=O)(=O)c2ccc(N/N=C/c3ccccc3OCC)cc2)cc1 was tested. Which growth did it give?
Answer: Its growth is 95.7%.

Question: Which growth does the source give for CCOC(CNC(=O)c1cccc([N+](=O)[O-])c1)OCC here?
Answer: The growth was 85.7%.

Question: Which growth does the source give for COc1cc2c(c(OC)c1)C1c3cc(OC)ccc3NC(=O)N1CC2 (stereo not given) here?
Answer: Its growth is 92.9%.

Question: How did the growth turn out when CCN(CC)c1ccc(/C=C/c2ccc3cc(C)ccc3[n+]2CC)cc1 was run?
Answer: Its growth is -1.98% (active).

Question: For N=C(N)c1ccc(-c2ccc(-c3ccc(-c4cccs4)s3)s2)cc1F, which growth is on record?
Answer: Its growth is 93.2%.

Question: With C[n+]1c2ccccc2nc2c(N)cc(N)cc21 as the molecule, how does the growth read?
Answer: Its growth is 71.9%.

Question: C=CCCC1(C)NC(=O)NC1=O (stereo not given) was tested. Which growth did it give?
Answer: The growth was 96.5%.

Question: With COc1cc(C)cc2oc3oc(=O)c(-c4nc5ccccc5s4)cc3c(=O)c12 as the molecule, how does the growth read?
Answer: Its growth is 96.9%.

Question: Which growth does the source give for c1cc2ccc1CNCCN1CCNCc3ccc(cc3)Oc3ccc(cc3)CNCCN(CCNCc3ccc(cc3)O2)CCNCc2ccc(cc2)Oc2ccc(cc2)CNCC1 here?
Answer: The growth was -79.3% (active).

Question: For O=c1c2c3c(sc2n2cnnc2n1Cc1ccccc1)CCCC3, which growth is on record?
Answer: Its growth is 100%.

Question: For O=c1cc(-c2ccccc2)oc2cc(OCc3cn(Cc4ccc(F)cc4)nn3)cc(O)c12, which growth is on record?
Answer: The growth was 45.8% [100 µM].

Question: With C[C@H]1[C@H](C)CC[C@]2(C(=O)O)CC[C@]3(C)C(=CC[C@@H]4[C@@]5(C)C/C(=C/c6cccnc6)[C@H](O)C(C)(C)[C@@H]5CC[C@]43C)[C@H]12 as the molecule, how does the growth read?
Answer: Its growth is 14.3% [100 µM].

Question: With CC[C@]12C=CCN3CC[C@@]4(c5ccc(OC)cc5N(C)[C@H]4[C@@](O)(C(=O)OC)[C@@H]1OC(=O)CCC(=O)N[C@H](Cc1c[nH]c4ccccc14)C(=O)OC)[C@@H]32 as the molecule, how does the growth read?
Answer: Its growth is -28% [100 µM] (active).

Question: With Nc1nnc(CSc2nnc3n(Cc4ccccc4)c(=O)c4c5c(sc4n23)CCCC5)s1 as the molecule, how does the growth read?
Answer: Its growth is 88.5%.

Question: Which growth does the source give for O=C(N[C@@H]1CCCc2ccccc21)[C@H](CCC(=O)N1CCN(C2CCCCC2)CC1)N1C(=O)[C@@H](N2C(=O)OC[C@@H]2c2ccccc2)[C@H]1/C=C/c1ccccc1 here?
Answer: The growth was 57.7%.

Question: CCCSc1nc(N)nc2nc[nH]c12 was tested. Which growth did it give?
Answer: Its growth is 97.5%.

Question: CCOC(=O)c1nn(C2CCCCO2)c2ccc(NC(=O)CN3CCCC3)cc12 (stereo not given) was tested. Which growth did it give?
Answer: Its growth is 110%.

Question: With O=S(=O)(NCc1ccccc1)c1ncnc2nc[nH]c12 as the molecule, how does the growth read?
Answer: Its growth is 106%.

Question: For C1=C[C@H]2O[C@@H]1c1ccc3[nH]ccc3c12, which growth is on record?
Answer: Its growth is 96%.

Question: Cc1ccc(NC(=S)/N=c2/n(-c3ccccc3)nc3n2CCN3C2=NCCN2)cc1 was tested. Which growth did it give?
Answer: Its growth is 104%.

Question: With CCN(CC)c1ccc2cc(NC(=O)OCCNC(=O)CCNC(=O)[C@H](CC(C)C)NC(=O)C(C)(C)NC(=O)C(C)(C)NC(=O)[C@H](CC(C)C)NC(=O)CCNC(=O)C(C)(C)NC(=O)[C@H](CC(C)C)NC(=O)CCNC(=O)[C@@](C)(CC)NC(=O)[C@H](C)NC(=O)CCNC(=O)C(C)(C)NC(=O)[C@H](C)NC(=O)[C@@H]3CCCN3C(=O)[C@@](C)(CC)NC(=O)[C@H](Cc3ccccc3)NC(=O)C3CCCN3C(=O)C(C)(C)NC(=O)C3CCCN3C(=O)C(C)(C)NC(C)=O)c(=O)oc2c1 (stereo not given in full) as the molecule, how does the growth read?
Answer: Its growth is -85.9% (active).

Question: Fc1cc2[nH]ncc2c2c3c(c(-c4cn[nH]c4)nc12)CCCC3 was tested. Which growth did it give?
Answer: The growth was -14.5% (active).

Question: Nc1ccc(Cl)c([N+](=O)[O-])c1 was tested. Which growth did it give?
Answer: Its growth is 111%.
